Records with an inconclusive call do not appear. Activity calls are given as the source filed them. Unless noted, the call rests on the fitted dose curve; in most records, active means well fitted curve in the direction sought with a large enough effect in the repeat runs; inconclusive means weak or mixed curves; inactive means no such curve, though single readings can be large; an effect the other way counts as inactive or inconclusive.
What was measured:
[1] = target: Luciferin 4-monooxygenase (Photinus pyralis) (UniProt P08659); test: qHTS assay to identify small molecule inhibitors of firefly luciferase (AID 1224835); further: nearly all actives have a fitted effect of over 25% in size; further: potency means the concentration at half of the fitted maximal effect
Chain of Luciferin 4-monooxygenase (Photinus pyralis) (P08659 whole entry, looked up): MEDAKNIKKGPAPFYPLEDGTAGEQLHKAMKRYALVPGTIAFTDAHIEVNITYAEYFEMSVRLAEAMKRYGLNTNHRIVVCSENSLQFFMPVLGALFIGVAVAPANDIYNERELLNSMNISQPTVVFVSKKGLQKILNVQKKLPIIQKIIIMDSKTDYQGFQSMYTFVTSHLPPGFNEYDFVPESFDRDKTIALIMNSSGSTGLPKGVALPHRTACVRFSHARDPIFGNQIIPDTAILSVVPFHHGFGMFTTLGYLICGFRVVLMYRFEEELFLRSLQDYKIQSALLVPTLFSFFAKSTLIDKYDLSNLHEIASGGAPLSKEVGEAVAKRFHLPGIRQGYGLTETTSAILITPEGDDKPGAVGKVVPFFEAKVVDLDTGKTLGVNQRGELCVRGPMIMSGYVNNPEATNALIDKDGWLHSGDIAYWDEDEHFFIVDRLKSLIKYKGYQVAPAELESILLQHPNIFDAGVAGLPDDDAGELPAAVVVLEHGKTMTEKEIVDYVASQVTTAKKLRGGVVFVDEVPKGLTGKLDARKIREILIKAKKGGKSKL
Summary of the method: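 Biochemical qHTS: compounds run as interplate titrations against purified firefly enzyme, with D-luciferin and ATP each at its KM concentration. Light output recorded by CCD imaging.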

[2] = qHTS assay to identify small molecule agonists of the constitutive androstane receptor (CAR) signaling pathway - cell viability counter screen (AID 1224836); further: nearly all actives have a fitted effect of over 45% in size
Summary of the method: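 HepG2-CYP2B6-hCAR, 2500 cells/well, 4 h pre-incubation; cpd 15 conc + PK11195 0.75 uM final; 23 h, 37 C/5% CO2; CellTiter-Fluor, fluorescence.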

[3] = qHTS assay to identify small molecule antagonists of the constitutive androstane receptor (CAR) signaling pathway - cell viability counter screen (AID 1224837); further: nearly all actives have a fitted effect of over 45% in size
Summary of the method: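 Multiplexed cytotoxicity read-out for the CAR antagonist screen: double-stable HepG2-CYP2B6-hCAR cells co-treated with 50 nM CITCO (final) and compound over 15 concentrations, incubated 23 hr, then assessed by CellTiter-Fluor fluorescence.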

[4] = target: Nuclear receptor subfamily 1 group I member 3 (Homo sapiens) (UniProt Q14994); test: qHTS assay to identify small molecule antagonists of the constitutive androstane receptor (CAR) signaling pathway (AID 1224838); further: nearly all actives have a fitted effect of over 40% in size
Chain of Nuclear receptor subfamily 1 group I member 3 (Homo sapiens) (Q14994 whole entry, looked up): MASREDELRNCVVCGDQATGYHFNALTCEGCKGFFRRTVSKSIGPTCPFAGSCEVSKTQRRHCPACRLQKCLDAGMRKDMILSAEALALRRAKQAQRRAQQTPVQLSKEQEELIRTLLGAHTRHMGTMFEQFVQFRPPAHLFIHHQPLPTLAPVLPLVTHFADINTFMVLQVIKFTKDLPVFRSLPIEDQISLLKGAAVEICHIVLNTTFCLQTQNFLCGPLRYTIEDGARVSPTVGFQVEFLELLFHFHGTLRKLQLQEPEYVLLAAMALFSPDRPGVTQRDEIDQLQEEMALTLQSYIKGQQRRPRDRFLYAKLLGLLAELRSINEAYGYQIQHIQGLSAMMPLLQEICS
Summary of the method: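 Compounds were titrated across 15 concentrations onto HepG2 cells double-stably expressing hCAR and a CYP2B6-2.2kb reporter, together with 50 nM CITCO (final). After 24 h at 37 C, luciferase activity was measured by luminescence.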

[5] = target: Nuclear receptor subfamily 1 group I member 3 (Homo sapiens) (UniProt Q14994); test: qHTS assay to identify small molecule agonists of the constitutive androstane receptor (CAR) signaling pathway (AID 1224839); further: nearly all actives have a fitted effect of over 15% in size; further: potency means the concentration at half of the fitted maximal effect;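 on activation: HepG2 cells stably carrying human CAR and a CYP2B6 luciferase reporter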
Summary of the method: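 HepG2-CYP2B6-hCAR cells, 2500/well, 4 h pre-incubation; compounds 15 conc.; PK11195 0.75 uM final; 24 h, 37 C/5% CO2; ONE-Glo luciferase read.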

[6] = qHTS assay to identify small molecule antagonists of the estrogen related receptor signaling pathway with the pleiotropic PPARgamma coactivator (PGC) from Tox21 10K library - cell viability counter screen (AID 1224840; active means well fitted cell-killing curve with a large enough effect in the repeat runs, not every such curve was filed as active; further: nearly all actives have a fitted effect of over 40% in size)
Summary of the method: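 Step one, plate 2,000 PGC/ERR cells per well; step two, incubate 6 h at 37 C/5% CO2; step three, pin-transfer compounds; step four, incubate 17.5 h; step five, add CellTiter-Fluor and read fluorescence after 30 min.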

[7] = qHTS assay to identify small molecule agonists of the hypoxia (HIF-1) signaling pathway (AID 1224846; active means well fitted activation curve with a large enough effect in the signal ratio in the repeat runs, not every such curve was filed as active; the % refers to the signal ratio)
Summary of the method: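 Steps: seed ME-180 HRE-bla cells (2,000/well, 0.5% dialyzed FBS); incubate 5 hrs at 37C; pin-transfer compounds or DMSO; incubate 17 hrs; add LiveBLAzer B/G substrate CCF4-AM; measure reporter activation by FRET.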

[8] = qHTS assay to identify small molecule agonists of H2AX - cell viability counter screen (AID 1224847; calls by dose curve; further: top concentration of the series differs between compounds; nearly all actives have a fitted effect of over 30% in size)
Summary of the method: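 Cells plated first: CHO-K1, 1000 per well in 10% FBS medium, incubated overnight at 37C. Then 15-point compound titration added (final DMSO 0.76%) for 3 hr. Finally CellTiter-Glo added and luminescence read.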

[9] = qHTS RealTime-Glo MT Cell Viability Assay in HepG2 cells - 24 hour (AID 1224867); further: nearly all actives have a fitted effect of over 50% in size
Summary of the method: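 Real-time, nonlytic viability: 600 HepG2 cells/well mixed with NanoLuc enzyme plus prosubstrate; 5 h settle, compound (DMSO) added by pintool; luminescence monitored over 40 h at 37 C.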

[10] = A CellTox Green Cytotoxicity Assay to monitor cytotoxicity in HEK293 cells - 0 hour (AID 1224869); further: nearly all actives have a fitted effect of over 50% in size
Summary of the method: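 Cytotoxicity was tracked continuously in HEK293 cells by a DNA-binding dye excluded from viable cells. Compounds were transferred in DMSO 5 h after seeding; fluorescence was recorded at intervals up to 40 h.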

[11] = qHTS RealTime-Glo MT Cell Viability Assay in HepG2 cells - 40 hour (AID 1224870); further: nearly all actives have a fitted effect of over 50% in size
Summary of the method: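 HepG2 cells (600/well) mixed with RealTime-Glo MT reagent, settled 5 h at 37 C/5% CO2 before compound addition. Nonlytic NanoLuc luminescence from viable-cell prosubstrate reduction read repeatedly during 40 h treatment at 37 C.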

[12] = qHTS assay to identify small molecule agonists of the estrogen related receptor signaling pathway with the pleiotropic PPARgamma coactivator (PGC) from Tox21 10K library (AID 1224842); further: nearly all actives have a fitted effect of over 15% in size; further: potency means the concentration at half of the fitted maximal effect
Summary of the method: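 PGC/ERR reporter cell line, 2,000 cells per well, incubated 6 h at 37 C before 23 nL compound in DMSO was added. After 18 h at 37 C, One-Glo luminescence read following 30 min at room temperature.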

[13] = target: Thyrotropin receptor (Homo sapiens) (UniProt P16473); test: qHTS assay to identify small molecule agonists of the thyroid stimulating hormone receptor (TSHR) signaling pathway (AID 1224843; calls by dose curve; further: nearly all actives have a fitted effect of over 45% in size)
Chain of Thyrotropin receptor (Homo sapiens) (P16473 whole entry, looked up): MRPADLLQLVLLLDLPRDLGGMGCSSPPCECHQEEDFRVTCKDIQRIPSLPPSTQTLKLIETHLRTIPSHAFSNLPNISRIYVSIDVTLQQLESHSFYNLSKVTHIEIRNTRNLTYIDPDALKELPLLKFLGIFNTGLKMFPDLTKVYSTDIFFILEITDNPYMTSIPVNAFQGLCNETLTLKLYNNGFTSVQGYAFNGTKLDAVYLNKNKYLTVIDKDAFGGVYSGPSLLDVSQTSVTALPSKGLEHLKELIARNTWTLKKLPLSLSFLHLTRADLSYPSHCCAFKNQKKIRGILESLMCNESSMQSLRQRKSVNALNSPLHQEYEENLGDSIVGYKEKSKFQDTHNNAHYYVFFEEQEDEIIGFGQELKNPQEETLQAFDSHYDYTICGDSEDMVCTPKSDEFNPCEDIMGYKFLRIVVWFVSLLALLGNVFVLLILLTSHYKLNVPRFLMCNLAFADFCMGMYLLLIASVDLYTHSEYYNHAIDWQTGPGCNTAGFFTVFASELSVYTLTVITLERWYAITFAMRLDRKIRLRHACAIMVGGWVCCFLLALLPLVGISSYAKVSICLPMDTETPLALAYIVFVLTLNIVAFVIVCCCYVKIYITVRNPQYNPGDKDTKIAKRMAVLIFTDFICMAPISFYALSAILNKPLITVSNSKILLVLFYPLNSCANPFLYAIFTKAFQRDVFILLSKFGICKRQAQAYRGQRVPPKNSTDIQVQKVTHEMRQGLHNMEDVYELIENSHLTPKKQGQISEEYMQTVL
Summary of the method: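 Steps: seed 800 TSHR-HEK293 cells per well; add test compound and hold 30 min at ambient temperature; dispense cAMP-d2 then anti-cAMP cryptate; incubate 1 h at ambient; measure fluorescence intensity.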

[14] = qHTS assay to identify small molecule agonists of the hypoxia (HIF-1) signaling pathway - cell viability counter screen (AID 1224844; calls by dose curve; further: nearly all actives have a fitted effect of over 50% in size)
Summary of the method: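 Tox21 10K compounds were added to HRE-bla ME-180 cells (0.5% dialyzed FBS) and incubated 17 hrs at 37C; ATP-based CellTiter-Glo luminescence then reported cell viability in the same wells.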

[15] = qHTS assay to identify small molecule antagonists of the estrogen related receptor (ERR) signaling pathway from Tox21 library (AID 1224848); further: nearly all actives have a fitted effect of over 50% in size; further: potency means the concentration at half of the fitted maximal effect
Summary of the method: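 Luminescent reporter read-out (ONE-Glo) from NTP's ERR cell line after 18 h treatment at 37 C with DMSO-dissolved Tox21 compounds; cells pre-plated 6 h beforehand at 2,000 per well.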

[16] = qHTS assay to identify small molecule agonists of the estrogen related receptor (ERR) signaling pathway from Tox21 library (AID 1224849; calls by dose curve; further: nearly all actives have a fitted effect of over 15% in size); conditions: ERR reporter cell line, ONE-Glo luciferase, 18 h
Summary of the method: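 Agonist signal is luciferase luminescence from an ERR reporter cell line treated 18 h at 37 C with DMSO-dissolved compounds, read 30 min after ONE-Glo addition at room temperature.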

[17] = qHTS assay to identify small molecule agonists of H2AX (AID 1224845; active means well fitted activation curve with a large enough effect in the signal ratio in the repeat runs, not every such curve was filed as active; the % refers to the signal ratio)
Summary of the method: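 Wild-type CHO-K1 cells, plated overnight, exposed 3hr at 37C to 15 concentrations (0.76% DMSO final). Lysed, then HTRF anti-pH2AX (S139) cryptate and anti-H2AX-d2 antibodies, 24 hr room temperature; 665/620 nm emission read.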

[18] = qHTS RealTime-Glo MT Cell Viability Assay in HEK293 cells - 32 hour (AID 1224868); further: nearly all actives have a fitted effect of over 50% in size; further: potency means the concentration at half of the fitted maximal effect
Summary of the method: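 Cells + reagent dispensed (600 cells/well, HEK293) → 5 h at 37 C/5% CO2 → 23 nL compound in DMSO pinned → 40 h at 37 C → luminescence read at 0, 8, 16, 24, 32, 40 h.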

[19] = qHTS assay to identify small molecule antagonists of the estrogen related receptor signaling pathway with the pleiotropic PPARgamma coactivator (PGC) from Tox21 10K library (AID 1224841; call rule not given here)
Summary of the method: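 Antagonism in this quantitative HTS is taken from loss of luciferase signal in PGC/ERR cells. Cells (2,000/well) are treated with compounds in DMSO after a 6 h settling period and read by One-Glo luminescence after 18 h.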
On the % scale 0 is the no-effect control and ±100 the full control effect.

Clc1nnc(Cl)c2ccccc12
inactive: Potency [1] | Potency [2] | Potency [3] | Potency [4] | Potency [5] | Potency [6] | Potency [7] | Potency [8] | Potency [9] | Potency [10] | Potency [11]

COc1cc(/C=C/c2ccccc2)oc(=O)c1
inactive: Potency [2] | Potency [3] | Potency [4] | Potency [6] | Potency [13] | Potency [14] | Potency [7] | Potency [8] | Potency [15] | Potency [9] | Potency [10] | Potency [11]
active: Potency [1] 7.35 µM | Potency [5] 7.96 µM | Potency [12] 5.64 µM | activity change, positive = activation ([16]; at 92.4 µM (top of the series)) 36.4%

CCCC[P+](C)(CCCC)CCCC
inactive: Potency [1] | Potency [2] | Potency [3] | Potency [4] | Potency [5] | Potency [6] | Potency [13] | Potency [14] | Potency [17] | Potency [7] | Potency [8] | Potency [9] | Potency [10] | Potency [11]

FC(F)(F)c1cccc(Cl)c1
inactive: Potency [1] | Potency [2] | Potency [3] | Potency [4] | Potency [5] | Potency [6] | Potency [13] | Potency [14] | Potency [17] | Potency [7] | Potency [8] | Potency [9] | Potency [18] | Potency [10] | Potency [11]

C=C(C)c1cccc(C(=C)C)c1
inactive: Potency [1] | Potency [2] | Potency [3] | Potency [4] | Potency [5] | Potency [6] | Potency [13] | Potency [17] | Potency [7] | Potency [8] | Potency [9] | Potency [18] | Potency [10] | Potency [11]

OCC(F)(F)F
inactive: Potency [1] | Potency [2] | Potency [3] | Potency [4] | Potency [5] | Potency [6] | Potency [19] | Potency [12] | Potency [13] | Potency [14] | Potency [17] | Potency [7] | Potency [8] | Potency [15] | activity change, positive = activation ([16]; at 92.4 µM (top of the series)) -0.31% | Potency [9] | Potency [18] | Potency [10] | Potency [11]

Clc1sc(Cl)c(Cl)c1Cl
inactive: Potency [2] | Potency [4] | Potency [5] | Potency [6] | Potency [19] | Potency [13] | Potency [14] | Potency [17] | Potency [7] | Potency [8] | Potency [15] | activity change, positive = activation ([16]; at 92.4 µM (top of the series)) 4.94% | Potency [9] | Potency [10] | Potency [11]

c1ccc(C(O[C@@H]2CCCN(CCc3ccc4c(c3)OCO4)C2)c2ccccc2)cc1
inactive: Potency [2] | Potency [17] | Potency [7] | Potency [9] | Potency [10] | Potency [11]

C#C[C@]1(OC(C)=O)CC[C@H]2[C@@H]3CCC4=C[C@@H](OC(C)=O)CC[C@@H]4[C@H]3CC[C@@]21C
active: Potency [15] 23.7 µM | Potency [18] 21.3 µM
inactive: Potency [1] | Potency [2] | Potency [5] | Potency [6] | Potency [12] | Potency [13] | Potency [14] | Potency [7] | activity change, positive = activation ([16]; at 42.5 µM (top of the series)) -53.5% | Potency [9] | Potency [10] | Potency [11]

CC[N+](CC)(CC)CCOc1ccc(/C=C/c2ccccc2)cc1
active: Potency [15] 7.5 µM
inactive: Potency [1] | Potency [3] | Potency [4] | Potency [5] | Potency [6] | Potency [13] | Potency [17] | Potency [7] | activity change, positive = activation ([16]; at 42.5 µM (top of the series)) -43% | Potency [10]

From PubChem BioAssay (Tox21)
